This note sets out measurements from PubChem BioAssay AID1865 (National Center for Advancing Translational Sciences (NCATS), 2009).

About 540 (0.19%) of roughly 280,000 compounds were called active. Roughly 2% stayed inconclusive and do not appear here. Calls come from the whole dose curve; as a rule, active = well fitted activation curve with a large enough effect; inconclusive = small, poorly fitted or top-dose-only effect; inactive = flat fitted curve, though single readings scatter. The list comes from a sample in which actives are over-represented; it also holds similar structures and randomly drawn compounds. Where a call stands in place of a potency, no number is given.
Potency is the fitted concentration of half-maximal effect.

This assay in a line: Quantitative High-Throughput Screen for Regulators of Epigenetic Control. Note: nearly all actives have a fitted effect of over 60% in size. The following applies: murine LDR cells, GFP reporter derepression, 30 h; series mostly up to 53.9 µM. The source says: NIH Molecular Libraries Screening Centers Network [MLPCN] NIH Chemical Genomics Center [NCGC] MLSCN Grant: 1 X01 MH079860-01 Assay Provider: Elisabeth D. Martinez, University of Texas SW Medical Center NCGC Assay Overview: The Locus Derepression (LDR) assay detects the derepression or induction of a GFP reporter that is stably integrated in a genomic region of murine cells that is presumably silenced. Transcription of the GFP reporter is controlled by a CMV promoter, which normally is constitutively active. However, this cell line, termed LDR, was selected for lack of constitutive production of GFP. GFP production can be induced by incubating the cells with histone deacetylase or DNA methyltransferase inhibitors (Martinez et al., 2006). Compounds that derepress or induce this reporter locus are identified by enumerating GFP positive cells using a laser-scanning microplate cytometer (Auld et al., 2006). This assay was screened against the MLSMR earlier (AID 597; (Johnson et al., 2008) and has been rescreened here against the expanded collection.
NCGC Assay Protocol Summary: Three hundred LDR cells in 5 uL per well were dispensed into black, clear-bottom 1536-well plates. Twenty-three nL compound was transferred to the assay plate and cells were incubated 30 hours at 37 C. Medium was removed, cells were washed two times with PBS, and GFP-positive cells were enumerated as fluorescent objects between the sizes of 20 to 120 um width and depth using an Acumen Explorer. References Auld, DS, Johnson, RL, Zhang, YQ, Veith, H, Jadhav, A, Yasgar, A, Simeonov, A, Zheng, W, Martinez, ED, Westwick, JK, Austin, CP, Inglese, J (2006). Fluorescent protein-based cellular assays analyzed by laser-scanning microplate cytometry in 1536-well plate format. Methods Enzymol 414: 566-89. Johnson, RL, Huang, W, Jadhav, A, Austin, CP, Inglese, J, Martinez, ED (2008). A quantitative high-throughput screen identifies potential epigenetic modulators of gene expression. Anal Biochem 375: 237-48. Martinez, ED, Dull, AB, Beutler, JA, Hager, GL (2006). High-content fluorescence-based screening for epigenetic modulators. Methods Enzymol 414: 21-36.
For the molecule `CCOC(=O)CC(=O)CSc1nc(-c2ccccc2)cc(-c2ccc(Cl)cc2)c1C#N`, the Potency entry was “inactive”.
As to `CCC(C(=O)Nc1cccc(Cl)c1C)n1nc(-c2ccc(C)cc2)ccc1=O` (configuration not stated), the Potency entry is “inactive”.
Regarding `CC(C)c1ccc(S(=O)(=O)Nc2ccc(O)c(Sc3nc4ccccc4s3)c2)cc1`, the Potency result is “inactive”.
On to `Cn1c(C(=O)Nc2cccc(C(F)(F)F)c2)cc2c(=O)n3ccccc3nc21`, for which the Potency result was “inactive”.
The result for `Cc1cccc(C(=O)Nc2ccc(S(=O)(=O)N3CCCCC3c3cccnc3)cc2)c1` (configuration not stated) reads “inactive”; that for `CCOc1cc(-c2nnc(SCC(=O)NC3CCCC3)nc2-c2ccc(OC)c(OCC)c2)ccc1OC`, “inactive”; that for `COc1ccc(CCNC(=O)c2cn(C)c3ccc(S(=O)(=O)N(C)C4CCCCC4)cc3c2=O)cc1OC`, “inactive”.
In the case of `Cc1c(CNC(C)c2ccccc2)c(C(=O)O)c(C)n1Cc1c(F)cccc1Cl` (configuration not stated) it was “inactive”; in that of `CC1(C)N=C(SCc2ccccc2Cl)c2ccccc2N1`, “inactive”.
Regarding `COc1ccc(NC(=O)CCNS(=O)(=O)c2ccc3c(c2)CCCC(=O)N3)cc1Cl`, the Potency result was “inactive”.
In the case of `COc1cccc(Cn2c(CNS(=O)(=O)c3ccc(Cl)s3)nc3cccnc32)c1` it was “inactive”.
For the molecule `COc1ccc(OCc2cn3c(C)cc(C)nc3n2)cc1`, the Potency result was “inactive”.
Consider `CC(=O)c1ccc(NC(=O)CCc2nc(-c3ccc(C)cc3)no2)cc1`, for which the Potency result is “inactive”.
Regarding `COc1ccccc1-c1nnc(C2CCN(C(=O)c3ccc(Cl)cc3)CC2)o1`, the Potency result was “inactive”.
On to `COc1cc(OC)cc(C(=O)Nc2ccc3nc(Nc4cccc(C(F)(F)F)c4)cc(C)c3c2)c1`, for which the Potency entry is “inactive”.
`COc1cc2[nH]c(=O)n(Cc3ccc(C(=O)NCc4ccc(C)cc4)cc3)c(=O)c2cc1OC`: the Potency entry was “inactive”.
For `COc1cc2c(cc1OC)C(COc1ccc(F)cc1)N(C(=O)c1ccccc1F)CC2` (configuration not stated), the Potency result is “inactive”.
In the case of `COc1cc(NC(=O)Cn2nc(-c3ccc(C)c(C)c3)ccc2=O)cc(OC)c1` it was “inactive”; in that of `CCC(Sc1nc2n[nH]c(C)c2c(=N)n1-c1ccccc1Cl)C(=O)N(CC)CC` (configuration not stated), “inactive”; in that of `CN(C)CCCn1c(-c2ccc(Cl)cc2)csc1=Nc1ccccc1`, “inactive”.
Regarding `CCCCn1c(=O)c2oc3ccccc3c2n(CC(=O)Nc2ccccc2OC)c1=O`, the Potency entry is “inactive”.
In the case of `CCCC(=O)Nc1nnc(-c2ccccc2)o1` it was “inactive”; in that of `CCOC(=O)C(=Cc1ccccc1OC)C(=O)OCC`, 22.4 µM (active).
For `O=C1CCCc2cc(S(=O)(=O)N3CCCC(C(=O)NCc4ccccc4)C3)ccc2N1` (configuration not stated), the Potency entry was “inactive”.
In the case of `Cc1ccc2nc(-c3ccccn3)cc(C(=O)Nc3ccc4c(c3)OCO4)c2c1` it was 15.8 µM (active).
In the case of `CCOC(=O)c1c(S(=O)(=O)NCC(=O)Nc2ccc(Cl)c(C(F)(F)F)c2)c(C)n(C)c1C` it was “inactive”.
`COc1cc(Cl)c(C)cc1NC(=O)CCc1nc2cccnc2n1Cc1cccs1`: the Potency result is “inactive”.
As to `NNC(=O)c1oc2nc(-c3ccccc3)cc(-c3ccco3)c2c1N`, the Potency entry was “inactive”.
As for `CCOc1ccccc1C(=O)Nc1ccc(S(=O)(=O)N2CCCCC2c2cccnc2)cc1` (configuration not stated), the Potency entry is “inactive”.
As for `COc1ccc(C(=O)N2CCC(c3nc4ccccc4o3)CC2)cc1`, the Potency result was “inactive”.
In the case of `Cc1noc2ncnc(NCc3ccccc3Cl)c12` it was “inactive”; in that of `O=C(CSc1oc(-c2ccco2)nc1S(=O)(=O)c1ccccc1)c1ccc(Cl)cc1`, “inactive”; in that of `CCN1CCN(CCCNC(=O)c2cnn(-c3ccc(C)cc3C)c2C2CCN(C(=O)OC(C)(C)C)CC2)CC1`, “inactive”.
Turning to `COc1ccc(C(C[N+](=O)[O-])n2nc(C)cc2C)cc1` (configuration not stated), the Potency was 12.6 µM (active).
In the case of `O=C(NCc1ccccc1Cl)c1cccn1-c1nnc(N2CCCCC2)s1` it was “inactive”; in that of `CCOC(=O)c1cccc(NC(=O)Cn2cnc3nc4c(cc3c2=O)CCCC4)c1`, “inactive”.
For `COc1cc(NC(=O)Cn2c(=O)n(Cc3ccco3)c(=O)c3oc4ccccc4c32)cc(OC)c1`, the Potency result was “inactive”.
The result for `Cc1cccc2c1-c1sc(C(=O)Nc3ccc(F)cc3F)cc1CO2` reads “inactive”; that for `CN(C)c1ccnc2sc(C(=O)c3ccccc3)c(N)c12`, “inactive”; that for `COc1ccc(CCNC(=O)CCCn2c(=O)c3ccccc3n(Cc3ccc(C)cc3)c2=O)cc1OC`, “inactive”.
As for `CSc1ccc(C2c3c(oc4ccccc4c3=O)C(=O)N2CCCN2CCOCC2)cc1` (configuration not stated), the Potency result is “inactive”.
Turning to `COc1ccc(CCNc2ncnc3c2cnn3-c2ccc(C)cc2)cc1`, the Potency result was “inactive”.
Turning to `COc1ccc(C2C(=O)N(C3CCCCCC3)CC(=O)N2CCc2ccc(Cl)cc2)cc1OC` (configuration not stated), the Potency entry was “inactive”.
As to `COc1ccc(NC(=O)c2ccc3nc(CCc4ccccc4)oc3c2)c(OC)c1`, the Potency entry was “inactive”.
In the case of `CCOC(=O)CC1C(=O)NCCN1c1nc2c(C)cccn2c(=O)c1/C=C1\SC(=S)N(C(C)CC)C1=O` (configuration not stated), the Potency was 7.08 µM (active).
In the case of `COc1cccc(CNCc2c(C(=O)O)n(Cc3ccc(C)cc3)c3cc(C)ccc23)c1OC`, the Potency entry was “inactive”.
Turning to `Cc1nn(C(C)C(=O)Nc2ccc(C(C)C)cc2)c(=O)c2c1sc1ccccc12` (configuration not stated), the Potency entry is “inactive”.
In the case of `CCN1CCN(CCNC(=O)c2ccc(/C=C3/Sc4ccccc4N(Cc4cccc(C)c4)C3=O)cc2)CC1` it was “inactive”; in that of `CN(C)S(=O)(=O)c1cccc(NC(=S)NCc2ccc3c(c2)OCO3)c1`, “inactive”; in that of `COc1cc(CN(C(=O)c2ccccc2Br)c2ccccn2)cc(OC)c1OC`, “inactive”.
On to `Cc1cc(Cl)ccc1NC(=O)Cc1ccc(NC(=O)N2CCCCc3ccccc32)cc1`, for which the Potency entry was “inactive”.
Turning to `COc1cccc(C(=O)NC2(C(F)(F)F)C(=O)Nc3c2c(=O)[nH]c(=O)n3-c2ccc(C)cc2)c1` (configuration not stated), the Potency entry is “inactive”.
Consider `Cc1ccc(CCNC(=O)Cn2c(-c3cccs3)cc3cc(F)ccc32)cc1`, for which the Potency result is “inactive”.
The result for `CCNS(=O)(=O)c1ccc(NC(=O)CSc2nc(-c3ccco3)cc(C(F)(F)F)n2)cc1` reads “inactive”; that for `Cc1cc(Nc2cccc(C(F)(F)F)c2)nc2ccc(NC(=O)c3ccc(=O)[nH]c3)cc12`, “inactive”.
The result for `Cc1ccc2nc(/C(C#N)=C\c3ccc(OC(=O)c4cccs4)cc3)[nH]c2c1` reads “inactive”; that for `CC(=O)Nc1ccc(/C=N/NC(=O)c2cccs2)cc1`, “inactive”; that for `COc1ccccc1Nc1nc(N)nc(N)c1S(=O)(=O)c1ccccc1`, “inactive”.
`CCOc1ccccc1C(=O)Nc1ccc2c(c1)N(C)C(=O)c1ccccc1S2`: the Potency result is “inactive”.
Regarding `CNC(=O)c1ccc(-c2nc(CN3CCc4ccccc43)c(C)o2)cc1`, the Potency result is “inactive”.
Consider `CCN1/C(=C/c2ccc3ccc(C)cc3[n+]2CC)Sc2ccccc21`, for which the Potency was 1.12 µM (active).
The result for `Cc1cccc(NC(=O)Cn2cc(S(=O)(=O)Cc3ccccc3Cl)c3ccccc32)c1` reads “inactive”.
